Measurements published in the supplement of paper PMC6555819.

What follows are sequences tested on PPARa:RXRa (NR concentration 270 nM, RXRa partner concentration 90 nM) (assay: PBM binding z-score (relative to random genomic background probes); higher = stronger binding; sequences stand for … in GC…GCGATTGACAGCGTAGAATGAAGG).
Protocol: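 Protein-binding microarray (Agilent 4x180K custom design, double-stranded 60-nt probes: 5' GC cap, 34-nt variable region, 24-nt constant primer region; full probe sequence given). Purified or IVT nuclear receptor:RXRα heterodimers (3:1 NR:RXRα, mostly 270:90 nM) or homodimers were incubated for 1 h in PBS with 2% milk and no ligand, then detected with Alexa488 antibodies. Fluorescence from o1-orientation probes (~5 replicates averaged) was converted to z-scores against 500 random hg19 background probes. Variable regions are seed direct-repeat (DR0–DR5) sites, all their single-nucleotide variants and half-site ablations.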

| Sequence | PBM binding z-score |
| --- | --- |
| TCGCCTAGGTCATGGGCCAGTATACCACGCGAAC | 4.13 |
| TCTATTAGTTGATTAGGGCAACCGAAACAGCGGA | 1.05 |
| CGTCCAAGGTCATAGAGGTCAGTGAATGCCGAGT | 5.85 |
| GCTGCTAGGTCAACTGATGGTCATCTAAAGCTCG | 3.75 |
| ACTTAAGGGTCAACGAGGTTATAGCACGCGTATA | 6.46 |
| CGTCCAAGGTCTAGGTCAGTGAAAGAGACTCGAA | 1.06 |
| CCGACGGGGGCAAAGGTTACCATACTCAGTACGA | 6.41 |
| AATACAGGGTCATCTTAGGCCAGAGTACGCACAG | 6.06 |
| GATACAGGGTCAAGGTCAGAGTACGCGTATTGAT | 5.88 |
| ATATGTAGGTTACCTGGGGTCATTCAGACTAGGC | 5.73 |
| TAGCCTAGGTCATTCAGGGGCAAGTATAGAAAGC | 3.84 |
| CAAAATAGGTCACGAAAGGTCAAAGTCGAATGAC | 6.79 |
| CCTACTGGGCCATTCAGAGGTCAATGATCATATG | 3.87 |
| GCTAGTTGGTCAGTAAAATGTCACACACCGGTCG | -0.0403 |
| CAAACTAGGTCACAGTGGTCAAAGTCCGTGCGTA | 5 |
| CTATGTAGGTTAAGGGAGTCATTCAGTTTGAAAG | 3.21 |
| CGTACAAGGTCAAAGGTCAGTGAAGAGATGACGG | 7.11 |
| CGAACTAGGTCAAGGCCAGTGAATCTCCGCACGC | 5.04 |
| CAAAATAGGTCAAAGGTCAAAGTCGAGCCAACCA | 7.93 |
| ATCGAAAGGTCGACGAGGTGAGTAAACACCGTTT | 4.51 |

| Sequence | PBM binding z-score |
| --- | --- |
| ACTTACGGCTCAACGAGGTTATAGCACGCGTATA | 0.734 |
| TATCAAAGTTCAAAGGTAACGTAAGTATCCACAC | 5.56 |
| CCTACTGGGCCGTTCAGAGGTCATTGATCATATG | 3.56 |
| CGAACGAGGTCATTGACAGGACAGTGAATAGTAA | 6.13 |
| CGTCCAAGGTCAATGCTAGATCAGTGAAAGCATT | 4.78 |
| AGAATGAGGTTACTAAAGATCAGGGAAACGCTTG | 2.5 |
| CCTACTGGGCCAAAAAGGTCATTGATGCCGATAA | 4.51 |
| CTCGAAAGGTCGTGCTCAGATGAGTATACCAAAC | 4.71 |
| CCTACTGGGCCACGAAAGGCCATTGATTCAGTGA | 0.948 |
| ATCGAAAGGTCCAAGGTGAGTATACCCACCCGAA | 0.771 |
| CGTTCAAGGTCAAAGGTCAGTGAAGAGATGACGG | 7.05 |
| TTACCAAGGTGAACGGTCGTTGATGCACGCCTTG | 2.04 |
| TCTAGTTGGTCACGGAGGGCACACACGACGGGTA | 1.38 |
| TAGCCTAAGTCATGCGGGCCAGTATAGTGTCGGC | -0.167 |
| TCTGCTAGGTCAACGATGGTCAGTTAATCTGCTA | 3.04 |
| ACTCGGAGGACAAAGGTCAGGGCTACGCCAGTGA | 4.98 |
| TCTTGTAGATCGATAGAGGTTAAGAAAGTGCGCT | 1.48 |
| CTATGTAGGTTACGGGGGTCATTCAGTTTGAAAG | 6.13 |
| CGAACTAGGTCGCCAGGACAGTGAAGAGGTTGGA | 2.09 |
| ATCGAAAGGTCGAAGGTGCGTATACCCACCCGAA | 4.12 |
